# Measurements reported in the supplement of paper PMC10338343.
# ± gives the standard deviation. Over roughly 6,200 sequences, “pre-steady-state target cleavage rate” has its median near 0.29; the highest 2% begin near 2. The list comes from a sample in which the highest values are over-represented; it also holds similar and randomly drawn sequences.
# Test system: MIWI (PIWIL1) piRISC loaded with piRNA #1 (30 nt)
# Experiment: pre-steady-state target cleavage rate (min^-1); MIWI and MILI are mouse PIWI proteins and EfPiwi is from a freshwater sponge; tags in brackets are library labels; higher = faster piRNA-guided slicing of the target
# Conditions: guide: piRNA #1 5'p-UGAGGUAGUAGGUUGUAUAGUAUCCAGAGG; auxiliary factor: 500 nM mouse GTSF1
# Method in brief: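 The method was Cleave-'n-Seq, in which uncleaved targets from a transcribed, DNA-blocked target RNA library were sequenced after exposure to active affinity-purified piRISC carrying one synthetic guide, with or without GTSF1 partner protein. Reactions contained 0.1 nM library, 1 nM piRISC and, where present, 500 nM GTSF1 in HEPES–potassium acetate buffer at 33 °C for 0–8 or 0–960 min. Reads were normalised to depth and to weakly complementary targets, three trials were pooled, and k3 was capped at 0.0001 min^-1. The pre-steady-state cleavage rate came from a burst-and-steady-state fit.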
row,Sequence,pre-steady-state target cleavage rate
1,GCUCGGGAUACUAUACAACCUACUACCUCA,1.5 ± 0.071
2,GGAGACCAUACUAUUCAACCUACUACCACA,1.05 ± 0.078
3,GGAGACCUAACUAUACAACAUACUACCUCA,0.303 ± 0.036
4,CCUCUGGAUACUAUACAACCUACUAACCUCA,2.09 ± 0.13
5,GGAGACGAUACUAUACAUGCUACUACCUCA,0.755 ± 0.037
6,GGAGAGGAUACUAUACAUCCUACUUCCUCA,0.0568 ± 0.0099
7,GCUCAGGUUACUAUACAACCUACUACCUCA,2.01 ± 0.12
8,GCUCUGCAUACUAUACAACCUACAACCUCA,1.37 ± 0.12
9,GGAGACGAUACUAUACAACCUACUACCUCC [g2:g24:cont:t1C],1.5 ± 0.075
10,CGUCUGGAUACUAUACAACCUACUACCUGA,0.517 ± 0.044
11,GGUCUGGAUACAAUACUACCUACUACCUCA,1.09 ± 0.092
12,CCUCUGGAUAUUAUACAACCUACUACCUCA,2.15 ± 0.12
13,GGAGACCAUACAAUACAACCUACUAGCUCA,0.486 ± 0.067
14,CCUCUGGAUACUAUACAAACUACUACCUCA,1.27 ± 0.047
15,GGAGACCUAUGAUAUGUUGCUCACUACCUCA,0.00246 ± 0.0017
16,GGAGACGAUACUAUACAACCUACUACGUGA,0.348 ± 0.054
17,CCACUGGAAACUAUACAACCUACUACCUCA,2.06 ± 0.11
18,GGUCUGGAUACUAUACUACCUACAACCUCA,0.456 ± 0.054
19,GGAGACCUUACUGUACAACCUACUACCUCA,0.655 ± 0.077
20,GCUCUGGAUACUAUACAACCUACAUACCUCA,1.87 ± 0.16
21,GGAGACCUAACUAUACAACCUACUACCCCA,0.867 ± 0.099
22,GGAGACCUAACUAUACUACCUUCUACCUCA,0.00903 ± 0.0034
23,CCUCAGGAUACUAUACAACCUACUACCACA,2.43 ± 0.17
24,GGAGAGGAUACGUAUACAACCUACUACCUCA,0.484 ± 0.047

row,Sequence,pre-steady-state target cleavage rate
1,GCUCUGGAUACUAUUCAACCUACUACCUCA,1.87 ± 0.11
2,CCUCUGCAUACUUUACAACCUACUACCUCA,2.13 ± 0.15
3,CCUUGGAUACUAUACAACCUACUACCUCA,2.26 ± 0.14
4,GGAGACCUUACUAUACAUGGUACUACCUCA,0.00452 ± 0.0025
5,GCUCUGCGAUACUAUACAACCUACUACCUCA,2.02 ± 0.12
6,GGAGAGUGAUACUAUACAACCUACUACCUCA,2.1 ± 0.15
7,CCUCUGGAUACUAUUACAACCUACUACCUCA,1.82 ± 0.12
8,GCUCUGGAUACUAUACCAACCUACUACCUCA,0.392 ± 0.075
9,CCUCUGGAUACUAUACAACCUACUCCUCA,0.105 ± 0.022
10,GGAGUGGAUACUAUCACAACCUACUACCUCA,1.49 ± 0.12
11,CCUCUCGAUACAAUACAACCUACUACCUCA,2.17 ± 0.14
12,GGAGACCUAUGUAUACAACCUACUACCUGCA,0.0855 ± 0.011
13,CCUCUGGAUACUAUACAACCUACUACCUAA,1.9 ± 0.1
14,CCUCUGGAUAGUAUACAACCUACUUCCUCA,0.21 ± 0.034
15,GCUCUGGUUACUAUACAACCUACUACCACA,2.3 ± 0.24
16,GCAGUGGAUACUAUACAACCUACUACCUCA,1.85 ± 0.095
17,GGAGACCUAUGUAUACAACCUACUCACCUCA,0.144 ± 0.027
18,GGACUGGAUACUAUCCAACCUACUACCUCA,1.76 ± 0.11
19,GGAGACCAUAACUAUACAACCUACUACCUCA,1.24 ± 0.089
20,GGUCUGGAUAGUAUACAACCUACUACGUCA,0.583 ± 0.055
21,CCUCUGGAUACUAUACAACCUACUACUCA,1.76 ± 0.15
22,GCUCUGGUUACAAUACAACCUACUACCUCA,1.98 ± 0.12
23,GGAGACCUUACUAUUCAACCUAGUACCUCA,0.395 ± 0.04
24,GGUGUGGAUACUAUACAACCUUCUACCUCA,0.734 ± 0.033

row,Sequence,pre-steady-state target cleavage rate
1,GGUCUCGAUUCUAUACAACCUACUACCUCA,1.74 ± 0.1
2,GGUCUGAAUACUAUACAACCUACUACCUCA,1.8 ± 0.097
3,GGAGACCUAUGUAUAGAACCUUCUACCUCA,0.0033 ± 0.0012
4,GGACUGGAAACUAUACAACCUACUACCUCA,1.44 ± 0.097
5,GGACUCCAUACUAUACAACCUACUACCUCA,1.67 ± 0.11
6,CCUCAGGAUACUAUUCAACCUACUACCUCA,2.22 ± 0.14
7,GGUCUGGUUACUAUACAACCUACUACCUCA,1.87 ± 0.11
8,GGACUGGAUACUAUACAACUUACUACCUCA,0.518 ± 0.023
9,CCUCUGGAUACUAUACAACCUACUACCUCG [g2:g30:cont:t1G],1.32 ± 0.094
10,GGAGACGAUACUAUACAACCUACUACCUCG [g2:g24:cont:t1G],1.1 ± 0.063
11,GGACUGGAUAGUAUACAACCUUCUACCUCA,0.575 ± 0.045
12,GGAGACCUAUCUAUACUACCUACUACCUCA,0.0899 ± 0.011
13,GCUCUGGAUACUAUACAACCUACUACCUCC [g2:g29:cont:t1C],2 ± 0.13
14,GGACUGGAUACGAUACAACCUACUACCUCA,1.64 ± 0.1
15,GGUGUGGAUACUAUACAACCUACUACCUGA,0.419 ± 0.069
16,GGAGACGAUACUAUUCAUCCUACUACCUCA,1.09 ± 0.061
17,GGAGAGGAUACUAUACAACCUACCACCUCA,0.849 ± 0.049
18,GAUCUGGAUACUAUACAACCUACUACCUCA,1.91 ± 0.097
19,CCUCUGGAUACCUAUACAACCUACUACCUCA,1.18 ± 0.072
20,CCUCUGGAUACUAUACUACCUACAACCUCA,1.08 ± 0.098
21,GCUCUGAUACUAUACAACCUACUACCUCA,1.9 ± 0.12
22,GGUGCUGGAUACUAUACAACCUACUACCUCA,1.85 ± 0.11
23,GGAGUGCAUACAAUACAACCUACUACCUCA,1.11 ± 0.092
24,GCUCUGGAUACUAUACAACCUACUACCUCU [g2:g29:cont:t1U],2.16 ± 0.13
